Compound activity as filed in PubChem.
Only a selection was taken, and hits are over-represented in it overall.
Pf Dd2 growth: inhibitors of Plasmodium falciparum Dd2 growth | actives 4.3% (n = 120,000) | Potency, µM (series often up to 28.9 µM), actives largely listed as inhibitors | P. falciparum Dd2 growth, SYBR Green, 72 h; active means well fitted inhibition curve with a large enough effect; further: nearly all actives have a fitted effect of over 65% in size
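Infected erythrocytes (Dd2, 0.3% parasitemia, 2.5% hematocrit final) are added to compound in RPMI-1640/Albumax II medium, grown 72 h at 37C in low oxygen, then lysed with saponin/Triton-X containing SYBR Green and read by fluorescence.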
Each line names hits and unclear results; the compound was inactive in the other large screens; ! = repeats disagree.

CCOC(=O)CSc1nc2ccc(NC(=O)c3ccc(C)cc3)cc2s1	none
Nc1nnnn1CC(=O)N1CCC2(CCC(=O)N(CC3CCCO3)C2)CC1 (configuration not stated)	none
COc1ccc(-c2nc(C3CC3)nc3c2CCN(Cc2cc(C)on2)CC3)cc1	Pf Dd2 growth 2.51µM
Cc1ccc(C)c(Cn2c(=O)n(Cc3ccc4c(c3)OCO4)c(=O)c3oc4ccccc4c32)c1	none
Cc1cc(C)nc(Cn2nc(CC3CCNCC3)n(-c3ccccc3)c2=O)n1	none
Cc1ccc(OCC(=O)c2ccc3c(c2)N(C(C)C(=O)NCC2CC2)C(=O)CO3)cc1C (configuration not stated)	none
O=C(Cc1c[nH]c2ccccc12)N1CCC(Cc2nc(C3CC3)n[nH]2)C1 (configuration not stated)	none
COCCCNC(=O)c1ccc2c(c1)N(Cc1ccccc1F)C(=O)c1ccccc1S2=O (configuration not stated)	none
CN1CCN(Cc2ncc[nH]2)CC12CCC(=O)N(CC(=O)O)CC2 (configuration not stated)	none
COc1ccc(S(=O)(=O)N[C@H]2[C@H](O)[C@H](O)C[C@@H]2c2ccccc2C)cc1	none
COc1cccc(N2C(=O)NC(=NC3CCCC3)C23CCCN(Cc2ccc(N(C)C)cc2)C3)c1 (configuration not stated)	Pf Dd2 growth 11µM
COc1ccc(N2CCN(c3cc(C)nc4nc(-c5ccc(C)cc5)nn34)CC2)cc1	none
CCOc1ccc(C(=O)c2cn(Cc3cccc(OC)c3)c3cc4c(cc3c2=O)OCO4)cc1	none
Cc1nn(-c2ccc(C(C)(C)C)cc2)c(C)c1[C@@H]1C=C[C@@H](NC(=O)CC2(CC(=O)O)CCCC2)C1	none
COc1cccc(CN2CCCCCNC(=O)[C@@H]3CCC[C@@H]32)c1OC	none
O[C@@H]1C[C@@H](c2nnc3n2CCN(Cc2ccc(F)c(F)c2)C3)N(Cc2cccnc2)C1	none
Cc1ccccc1CN1CCCC(CCNS(=O)(=O)C2CC2)C1 (configuration not stated)	Pf Dd2 growth 10µM
COc1cc(C2CC(=O)N(Cc3ccc(F)cc3)c3ccccc3S2)cc(OC)c1OC (configuration not stated)	Pf Dd2 growth 1.12µM
O=C(c1ccccc1)N1CCn2cc(C(=O)N3CCOCC3)nc2C1	none
CCCCOc1ccc(C2=NC(c3cccs3)=Nc3ccc(OC)cc3N2)cc1	none
Cc1cc(C)c(Cn2c3ccccc3c3cnn(CC(=O)NCc4cccs4)c(=O)c32)c(C)c1	none
COc1ccc(-c2nc3c(c(-c4ccccc4)n2)CN(C(=O)c2cccc(Cl)c2)CC3)cc1	none
Cc1nc(N2CCCC2)ncc1C(=O)Nc1ccc(OC(F)(F)F)cc1	none
CC(C)c1noc(-c2cn(C3CCN(C(=O)c4cccc(C(F)(F)F)c4)C3)nn2)n1 (configuration not stated)	Pf Dd2 growth 10µM
Cc1noc2c(N(C)C)cc(-c3cccs3)nc12	none
CCN1CCN(c2nc3c(s2)CN(C(=O)c2ccccn2)CC3)CC1	none
O=C(c1ccccc1F)N1CCC(N2Cc3ccccc3C2=O)CC1	none
Cc1ccc(OCC(=O)N(Cc2ccc(Cl)cc2)CC2CCCO2)cc1C (configuration not stated)	none
CNC(=O)c1cccc(-c2cnc(Nc3ccccc3)c3c2CCO3)c1	none
Cc1cccc(NC(=O)N2CCC(N3CC4CC(C3)[C@H]3CCCC(=O)N3C4)CC2)c1 (some centres not stated)	none
Cc1cccc(C(=O)N2C[C@@H](Oc3ccccc3)C[C@H]2C(=O)N2CCCC2)c1	none
COc1ccc(CN2C(=O)CO[C@H]3CN(Cc4c[nH]c5ccccc45)C[C@H]32)cc1	Pf Dd2 growth 7.9µM
CCc1nn(-c2ccc(OC)cc2)c(Oc2ccccc2F)c1CCC(=O)NC(C)C	Pf Dd2 growth 7.94µM
O=C(NC1CCCCC1)N1CCCC(CN2CCCC2)CC1 (configuration not stated)	none
COc1ccc(S(=O)(=O)N2CCN(C(=O)c3cc(-c4ccc(Br)cc4)n[nH]3)CC2)cc1OC	none
COc1ccc(C(=O)N2CCC(n3cc(-c4nc(C)no4)nn3)CC2)cc1	none
Cc1ccc(NC(=O)Cn2cc(C(=O)c3ccco3)c3ccccc32)cc1C	Pf Dd2 growth 8.91µM
CCOC(=O)c1cc(OC(=O)c2cc(OC)c(OC)c(OC)c2)n(-c2ccccc2)n1	none
NCc1ccc(-c2cccc(Cl)c2)cc1	Pf Dd2 growth 10µM
CCOc1ccc(-c2cn3c(n2)sc2cc(C(=O)NCCCN4CCCCCC4)ccc23)cc1	Pf Dd2 growth 2.24µM
COc1ccc(Cl)cc1C(=O)NC1CCN(C(=O)c2cc3c(=O)[nH]c(C)cn3n2)CC1	Pf Dd2 growth 5µM
CC(=O)N1CCC(n2c(C)cnc2C2CC2)CC1	none
CC1CCc2c(cc(-c3ccccc3)n2-c2ccc(C(=O)NC(C)C)cc2)C1 (configuration not stated)	none
COc1ncc(CN2CC[C@@H]3OCC(=O)N(c4ccccc4)[C@H]3CC2)cn1	none
CC1=C[C@@H](CN2CCN(c3ccccn3)CC2)[C@H](C(C)C)C[C@H]1Cc1nnc(-c2ccc([N+](=O)[O-])cc2)o1	Pf Dd2 growth 3.5µM
CC1CCC(NC(=O)c2ccc3c(c2)N(Cc2ccccc2F)C(=O)c2ccccc2S3(=O)=O)CC1 (configuration not stated)	none
COC(=O)c1ccccc1NC(=O)c1sc2nc(C)cc(C)c2c1NC(=O)c1ccccc1OC	none
Cc1ccc2[nH]c(CSc3nnc(NC(=O)c4ccccc4C)s3)cc(=O)c2c1	none
COc1ccccc1CCNC(=O)c1ccc2c(c1)c(C)c(C)n2Cc1ccc(Cl)cc1	none
Cc1cc(NC(=O)C2CCCN(S(=O)(=O)c3cccc4nsnc34)C2)ccc1Br (configuration not stated)	none
Cc1cccc(NC(=O)c2cc3c([nH]c2=O)CC(c2ccccc2)CC3=O)c1 (configuration not stated)	none
CN(C)c1cccc(C(=O)Nc2cccc(-c3nnc4n3CCCC4)c2)c1	Pf Dd2 growth 4.5µM
CN(Cc1cc(C2CC2)n[nH]1)C(=O)c1ccccc1C1CCNC1 (configuration not stated)	none
CCC(C)NC(=O)c1ccc2c(c1)N(Cc1ccccc1)C(=O)c1ccccc1S2 (configuration not stated)	none
Cc1ccc(C(=O)N2CCC(C(NC(=O)C(C)C)C(=O)NCC(C)C)CC2)cc1 (configuration not stated)	none
COCCN1CC2(CCC1=O)CCN(C(=O)C(C)SC)CC2 (configuration not stated)	none
CCOC(=O)C1CCN(C(=O)c2cc(-c3ccncc3)cn2Cc2ccccc2C)CC1	Pf Dd2 growth 6.3µM
Cc1oc(-c2cccc(Oc3ccccc3)c2)nc1CN1CC[C@H](N(C)C)C1	none
O=C(CCS(=O)(=O)c1ccccc1)N(Cc1cccnc1)c1nc2ccc(F)cc2s1	none
CCN(CC)c1ccc(NC(=O)CCS(=O)(=O)c2cc3c(cc2Cl)NC(=O)CO3)c(C)c1	none
CCOc1ccccc1CNC(=O)c1ccc(Cn2c(SCc3ccccc3)nc3cccnc32)cc1	Pf Dd2 growth 11µM
CC[C@H]1CN(C(=O)C(C)(C)C)CC[C@H]1CC(=O)NCCSC	none
O=C(c1cccs1)c1cn(CCOc2ccc(F)cc2)c2ccccc12	none
N#Cc1ccc(C(=O)N2CCC(n3cc(-c4nc(-c5ccccc5)no4)nn3)C2)cc1 (configuration not stated)	none
O=C(Nc1cccc(F)c1)N1CCC(O)(c2csc(CN3CCc4ccccc4C3)n2)CC1	none
